From ChEMBL document CHEMBL4513139, “CO-ADD screening of University of Strathclyde (UK) compounds”
Results with a measured potency or affinity are listed apart.

Legend:
Klebsiella pneumoniae = conditions: Concentration 32 ug.mL-1; ASSAY_TEST Inhibition of Bacterial Growth; detection method Absorption (OD600); MEDIA CAMHB; plate type 384well; NBS; CORNING #3640; time 18 hr
Candida albicans = conditions: 32 ug/mL
Cryptococcus neoformans = conditions: Concentration 32 ug.mL-1; ASSAY_TEST Inhibition of Fungal Growth; detection method Resazurin; Absorption (OD600-OD570); plate type 384well; NBS; CORNING #3640

Row | Structure (SMILES) | Inhibition (Klebsiella pneumoniae) [%] | Inhibition (Candida albicans) [%] | Inhibition (Cryptococcus neoformans) [%]
1 | Cn1cc(NC(=O)c2cc(NC(=O)c3sc(N)nc3C(F)(F)F)cn2C)cc1C(=O)NCCN1CCOCC1.O=C(O)C(F)(F)F | -3.11 | 1.1 | -112.77
2 | Cc1ncc(CNc2ccc(C(C)(C)C)cc2)c(N)n1 | 2.67 | -0.83 | -46.61
3 | COc1ccc(CC(=O)Nc2cc(C(=O)Nc3cc(C(=O)Nc4cn(CCCN(C)C)cn4)n(C)c3)n(C)c2)cc1.O=C(O)C(F)(F)F | 2.03 | 1.27 | -97.5
4 | COc1cccc(C(=O)Nc2cc(C(=O)Nc3cc(C(=O)Nc4cn(CCCN(C)C)cn4)n(C)c3)n(C)c2)c1.O=C(O)C(F)(F)F | 3.02 | 3.2 | -93.96
5 | CC(=O)Nc1cc(C(=O)Nc2cc(C(=O)Nc3cc(C(=O)NCCCN(C)C)n(CCC(C)C)c3)n(C)c2)n(C)c1.O=C(O)C(F)(F)F | -0.56 | 0.94 | -102.49
6 | CC(C)n1cc(NC(=O)c2cc(NC(=O)c3cc(NC=O)cn3C(C)C)cn2C)cc1C(=O)NCCCN(C)C.O=C(O)C(F)(F)F | 2.64 | -1.38 | -103.79
7 | COc1cccc(C(=N)Nc2cc(C(=O)Nc3cc(C(=O)Nc4cc(C(=O)NCCCN5CCOCC5)n(C)c4)n(C)c3)n(C)c2)c1.O=C(O)C(F)(F)F.O=C(O)C(F)(F)F | 14.25 | 1.73 | -103.93
